# Screens: PubChem BioAssay, National Center for Advancing Translational Sciences (NCATS)
# This is a sample that favours compounds with a hit; in the whole collection about 19% have one here.
# HT1080NT lethal: kills 2HG-producing HT-1080-NT fibrosarcoma cells; HT-1080-NT fibrosarcoma viability, CellTiter-Glo ATP luminescence, 48 h; Potency, µM (series often up to 46.1 µM), for inactives: at the highest dose activity, negative = less viability, usual class: cytotoxic; hit rate 1.6% among 360,000;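 note: NT is the 2HG producing partner of a matched IDH1 knockdown line; potency is the fitted concentration of half-maximal effect; 0% = DMSO-treated cells and -100% = media-only wells without cells; nearly all actives have a fitted effect of over 55% in size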
#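 Viability by CellTiter-Glo luminescence after 48 h compound exposure at 37C of HT-1080-NT cells (750/well, RPMI, 5% FBS). % activity scaled between DMSO wells and medium-only wells, then curve-fitted and categorized by curve class.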
# IL-1B inflam inh: inhibitors of inflammasome signaling (IL-1 beta secretion); THP-1 LPS/ATP IL-1B secretion, AlphaLISA, 16 h; active compounds read low; activity change, % at 57.5 µM; hit rate 4.7% among 360,000; AID 743279; in the data active = activity change below about -50%; inconclusive = mostly about -30% to -49%
#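 Secreted IL-1B measured by AlphaLISA bead assay after 16 h compound exposure of THP-1 cells; compounds (final up to 57.5 uM) added 1 h before LPS (250 ng/mL) and ATP (1.25 mM) stimulation; lower signal means less secretion.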
# TDP1 cell CPT: DT40-hTDP1 cell growth loss with CPT. chicken DT40 Tdp1-/-;hTDP1 cells + 20 nM CPT, ATP luminescence, 48 h. Potency, µM (titrated, usually from 46.2 µM), inactives show at the highest dose activity change, negative = growth inhibition, most hits filed as inhibitors. hit rate 12% among 420,000. AID 686979; note: potency is the fitted concentration of half-maximal effect; nearly all actives have a fitted effect of over 55% in size
#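 Chicken DT40 Tdp1-/- cells stably complemented with human TDP1 were seeded at 400 cells/well in medium containing 20 nM camptothecin, exposed to pin-transferred compounds, and grown at 37 °C for at least 48 hr. Viability was read as ATP luminescence.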
# TDP1 cell noCPT: qHTS for Inhibitors of human tyrosyl-DNA phosphodiesterase 1 (TDP1): qHTS in cells in absence of CPT | Potency, µM (highest dose often 46.2 µM), for the others: top-dose activity change, negative = growth inhibition, hits mostly inhibitors | DT40 Tdp1-/- hTDP1 cells, no CPT, ATP luminescence, 48 h | hit rate 15% among 420,000; note: potency is the fitted concentration of half-maximal effect; nearly all actives have a fitted effect of over 55% in size
#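 Luminescent ATP content (CellTiter-Glo) served as the growth readout. Knockout chicken DT40 cells expressing human TDP1 were exposed to compounds without camptothecin for a minimum 48 hr at 37 °C.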
# HT1080 IDH1KD tx: kills HT-1080 cells with IDH1 knockdown; HT-1080 IDH1 knockdown viability, ATP luminescence, 48 h; Potency, µM (series often up to 46.1 µM), for the others: top-dose activity, negative = toxicity, actives largely listed as cytotoxic; hit rate 2% among 360,000; AID 686971;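 note: potency is the fitted concentration of half-maximal effect; 0% = DMSO wells and -100% = cell-free medium wells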
#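 Cytotoxicity counter-line: IDH1KD HT-1080, 48 h, CellTiter-Glo. Curves classed by r2, magnitude and activity.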
# Numbers without * were called inactive; u = inconclusive; x = not tested or not shown; [ ] = another dose, or the depositor's remark. Unless noted, calls come from the whole dose curve; as a rule, active = well fitted curve in the direction sought with a large enough effect; inconclusive = small, poorly fitted or top-dose-only effect, or another doubt; inactive = no such curve, though single readings can be large; an effect the other way counts as inactive or inconclusive. Unless noted, % is set by controls: 0 for no effect and ±100 for the full control effect.
SMILES,HT1080NT lethal,IL-1B inflam inh,TDP1 cell CPT,TDP1 cell noCPT,HT1080 IDH1KD tx
CCc1ccc(-n2c(=O)c3cccnc3n2CC(=O)Nc2cc(F)ccc2F)cc1,x,x,2.6µM*,8.2µM*,x
COc1cccc(-c2nc(SCc3cc(=O)c4ccc(C)c(C)c4[nH]3)n[nH]2)c1,x,x,u,8.2µM*,x
COc1ccc(S(=O)(=O)N2CCCCC2)cc1C(=O)Nc1cccc(C(F)(F)F)c1,x,x,32%,-9%,x
CCn1c(=S)[nH]c2cc(S(=O)(=O)N3CCCCC3)ccc21,u,-28,u,13µM*,-19%
COc1ccc(OC)c(S(=O)(=O)N(C)CC(=O)N2CCN(c3ccccc3F)CC2)c1,-3%,-4,-22%,u,-3%
CCOC(=O)[C@]12CCCC=C1N(Cc1ccco1)C(=O)[C@H](CC(=O)N1CCC(c3ccccc3)CC1)C2,-28%,7,u,u,-28%
O=C(Nc1cc(C(F)(F)F)cc(C(F)(F)F)c1)c1ccc(Cn2cc(C(F)(F)F)ccc2=O)cc1,-12%,29,21µM*,16µM*,-22%
COc1cccc(C(=O)O/N=C(\N)c2ccccn2)c1OC,-12%,-5,u,7.3µM*,-7%
Cc1ccc2c(c1)CN(CCNC(=O)c1cc3ccccc3oc1=O)CC(C)O2 (stereo unspecified),x,x,10%[9.04 µM],-8%,x
COCCCNC(=O)c1c(-c2ccccc2)c(-c2ccccc2)nn(C)c1=O,x,x,-21%,-11%,x
CN(C)S(=O)(=O)c1cccc(NC(=S)N/N=C/c2ccco2)c1,5%,7,4.6µM*,5.8µM*,8%
C=CCCC(=O)NC1CC(C)(C)Cc2c1cnn2-c1ccc(OC)cc1 (stereo unspecified),-8%,-16,u,u,-1%
O=C(Nc1nc2cc3c(cc2s1)OCO3)c1ccc(N2C(=O)CCC2=O)cc1,-1%,-5,-2%,25%,12%
CC(C)C(=O)N1CCC1(C)C(=O)Nc1cccc(Oc2ccccc2)c1 (stereo unspecified),-1%,17,u,u,4%
COc1cccc(/C=N/NC(=S)Nc2cccc(S(=O)(=O)N(C)C)c2)c1,-4%,6,4.1µM*,8.2µM*,0%
Cc1ccc(-c2onc(C)c2C)cc1S(=O)(=O)N1CC(C)Oc2ccccc21 (stereo unspecified),-26%,25,u,u,u
N#Cc1ccc(C(=O)N2CCC3CC2c2cc(-c4ccccc4)ccc23)cc1 (stereo unspecified),-3%,-5,u,u,1%
CC(C)(C)c1ccc(C(=O)N2CCC2(C)C(=O)Nc2cnc3ccccc3c2)cc1 (stereo unspecified),-2%,-8,23µM*,26µM*,-19%
C[C@H](CO)N1C[C@H](C)[C@H](CN(C)CC2CCCCC2)Oc2ccc(NS(=O)(=O)c3ccc(F)cc3)cc2CC1=O,-25%,113,u,u,-22%
CCc1c(C)nc2nncn2c1NCc1ccccc1,x,x,u,16µM*,x
Cc1cc(C)cc(N=c2c([N+](=O)[O-])nn(-c3ccc(Cl)cc3)n2O)c1,-2%,6,9.2µM*,15µM*,-16%
CCOC(=O)c1sc(NC(=O)/C=C/c2cnn(CC)c2C)c(C(=O)OCC)c1C,17%,u,u,21µM*,3%
O=C(CSc1nnc(-c2ccccc2O)n1Cc1ccccc1)NNC(=O)c1ccccc1O,-19%,0,u,u,-23%
Cc1ccccc1C1CC(c2ccc(Br)cc2)Nc2nc(N)nn21 (stereo unspecified),-8%,u,-22%,-28%,-24%
Cc1cc(C)nc(Sc2c(C)nn(-c3ccccc3)c2C)n1,1%,7,u,21µM*,-1%
SMILES,HT1080NT lethal,IL-1B inflam inh,TDP1 cell CPT,TDP1 cell noCPT,HT1080 IDH1KD tx
CCN1CCOC(=O)C1CC(=O)Nc1cccc(OC)c1 (stereo unspecified),x,x,5.2µM*,21µM*,x
CCCOc1c(Cl)cc(C(=O)Nc2ccc3c(c2)OCO3)cc1OCC,u,-56*,u,u,10µM*
CCOC(=O)C1(Cc2cccc(F)c2)CCN(Cc2nc(CC)[nH]c2C)CC1,u,-55*,u,23µM*,-16%
COc1ccc(NC(=O)C2CCCN(C(=O)c3cnn(-c4ccccc4)c3-n3cccc3)C2)cc1 (stereo unspecified),x,x,u,10µM*,x
COc1ccc(S(=O)(=O)N2CCCCCC2)cc1NC(=O)Cc1cccc(C(F)(F)F)c1,-16%,-8,u,u,-18%
CN(C)c1ccc(/C=N/NC(=O)c2ccccn2)cc1,u,-14,-19%,u,u
c1ccc(COc2ccc3nocc3c2)cc1,1%,-7,-29%,-9%,1%
CCCOc1ccc(NC(N)=O)cc1OCCC,16%,12,-1%,9%,15%
CCOC(=S)SCc1cn2ccc(C)cc2n1,9%,-57*,u,u,10%
CCOC(=O)c1[nH]c(C)c(C(=O)N2CCc3c([nH]c4ccccc34)C2c2ccccn2)c1C (stereo unspecified),-11%,-52*,16µM*,u,-23%
O=C1OC2(c3ccccc31)c1cc(Br)c(O)c(Br)c1Oc1c2cc(Br)c(O)c1Br,x,x,-7%,-21%,x
COc1ccc(C(C(=O)Nc2ccc3c(c2)OCCO3)n2c(=O)c(-c3ccco3)nc3ccccc32)cc1 (stereo unspecified),u,24,12µM*,21µM*,13µM*
COc1ccccc1C1CN(CCNC(=O)c2cnsn2)Cc2ccccc2O1 (stereo unspecified),x,x,-7%[9.04 µM],-57%,x
CCN(CC)C(=O)CC(c1ccc(OC)cc1)c1c(OC)cc(OC)c2ccc(=O)oc12 (stereo unspecified),-4%,-23,23µM*,u,-6%
CN(C)S(=O)(=O)c1cccc(C(=O)NCC(=O)NC2CCN(Cc3ccccc3)CC2)c1,17%,19,-17%,u,13%
C[C@H](CO)N1C[C@H](C)[C@@H](CN(C)S(=O)(=O)c2ccccc2)Oc2c(NC(=O)C3CCCCC3)cccc2C1=O,-3%,13,u,23µM*,-7%
O=C(NC1CCCC1)c1ccc2c(c1)N(Cc1ccccc1)CCS2,-6%,-5,u,18µM*,-6%
CC(C)c1ccc(C2c3[nH]c4ccccc4c3C[C@H]3C(=O)N(c4ccccc4C(=O)N4CCC[C@@H]4C(=O)O)C(=O)N23)cc1 (stereo partly specified),1%,8,23%,6%,-7%
